This is part of a sample that, as a whole, favours compounds with a hit. Of some 79,000 tested, about 15% had one in any assay. Values without a mark were called inactive. Activity calls are given as the source filed them. Cut-off read from the data, not from the text of the source: active = growth inhibition above about 70%; inactive = the rest.
Columns and labels:
[1] = NCI Yeast Anticancer Drug Screen. Data for the rad50 strain (AID 155);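 note: 0% = growth of vehicle-only cultures of the same strain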; conditions: S. cerevisiae rad50 strain growth inhibition, stronger effect = higher value
Procedure, shortened: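 Readout: growth inhibition relative to vehicle-treated cultures. Compound exposure was carried out in a genetically defined yeast strain deficient in DNA damage repair.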

[2] = NCI Yeast Anticancer Drug Screen. Data for the mec2-1 strain (AID 157); conditions: S. cerevisiae mec2-1 strain, stronger effect = higher value
Procedure, shortened: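 Strain: mec2-1 (DNA repair/cell cycle alteration). Compound exposure, then growth measured; inhibition expressed relative to vehicle.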

[3] = NCI Yeast Anticancer Drug Screen. Data for the sgs1 mgt1 strain (AID 161);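 note: 0% = growth of cultures given vehicle only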; conditions: S. cerevisiae sgs1 mgt1 strain, stronger effect = higher value
Procedure, shortened: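 Genetically altered yeast, compound exposure, growth inhibition relative to vehicle.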

[4] = NCI Yeast Anticancer Drug Screen. Data for the cln2 rad14 strain (AID 165);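 note: 0% = growth equal to vehicle treated cultures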; conditions: S. cerevisiae cln2 rad14 strain, stronger effect = higher value
Procedure, shortened: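 Compounds are applied to the cln2 rad14 yeast strain, and growth is then compared with that of vehicle-treated cultures to give inhibition.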

[5] = NCI Yeast Anticancer Drug Screen. Data for the bub3 strain (AID 167); conditions: S. cerevisiae bub3 mutant strain, stronger effect = higher value
Procedure, shortened: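 Readout: yeast growth inhibition, expressed relative to vehicle-only wells. The test organism is a mutant strain from a panel with lesions in DNA repair or checkpoint genes.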

[6] = NCI Yeast Anticancer Drug Screen. Data for the mlh1 rad18 strain (AID 175); conditions: S. cerevisiae mlh1 rad18 strain growth inhibition, stronger effect = higher value
Procedure, shortened: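 Read-out is yeast growth inhibition, calculated against vehicle-only controls. The compound was applied to a strain engineered with DNA damage repair alterations.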

[7] = at 5.0 µM (retest, dose inferred, filed as 0.5)
[8] = at 50.0 µM (retest, dose inferred, filed as 5.0)

| SMILES | growth inhibition [1, 7] | growth inhibition [1, 8] | growth inhibition ([1]; at 50.0 µM) | growth inhibition [2, 7] [%] | growth inhibition [2, 8] | growth inhibition ([2]; at 50.0 µM) | growth inhibition [3, 7] [%] | growth inhibition [3, 8] | growth inhibition ([3]; at 50.0 µM) | growth inhibition [4, 7] [%] | growth inhibition [4, 8] | growth inhibition ([4]; at 50.0 µM) | growth inhibition [5, 7] [%] | growth inhibition [5, 8] | growth inhibition ([5]; at 50.0 µM) | growth inhibition [6, 7] [%] | growth inhibition [6, 8] | growth inhibition ([6]; at 50.0 µM) |
| --- | --- | --- | --- | --- | --- | --- | --- | --- | --- | --- | --- | --- | --- | --- | --- | --- | --- | --- |
| N#CSc1ccc(O)c2ccccc12 | 75% (active) | 79% (active) | 90.2% (active) | 64 | 87% (active) | 91% (active) | 19 | 98% (active) | 91.7% (active) | 45 | 98% (active) | 91% (active) | 42 | 96% (active) | 90.3% (active) | 29 | 74% (active) | 89.5% (active) |
| [N-]=[N+]=CC(=O)c1ccc(C(=O)C=[N+]=[N-])cc1 | 8% | 95% (active) | 99.2% (active) | 12 | 99% (active) | 99.5% (active) | 10 | 95% (active) | 99.4% (active) | 8 | 98% (active) | 98.7% (active) | 5 | 98% (active) | 99.5% (active) | 11 | 95% (active) | 99.2% (active) |
| CCCCCNC(=O)C1C(=O)N(CCCCC)C(=O)/C1=N\N (configuration not stated) | -1% | -1% | -5% | -3 | 2% | 29.8% | 2 | 3% | 1.7% | 1 | -3% | 79.7% (active) | 5 | -3% | 30.8% | -1 | -4% | -13.5% |
| Nc1ccc(S(=O)(=O)Nc2cc(Cl)cc(Cl)c2)cc1 | -4% | 92% (active) | 99.5% (active) | -4 | 100% (active) | 97.2% (active) | -4 | 99% (active) | 99.3% (active) | -15 | 99% (active) | 97.3% (active) | 3 | 99% (active) | 99.2% (active) | 1 | 99% (active) | 98.2% (active) |
| COc1ccc(SC2=C(N(C)C)C(=O)c3ccccc3C2=O)cc1 | 2% | 85% (active) | 88.2% (active) | -19 | 79% (active) | 19.8% | 2 | 92% (active) | 63.2% | 54 | 79% (active) | 22.8% | -10 | -46% | 60% | 11 | 88% (active) | 84.5% (active) |
| CC(=Nc1ccc(S(=O)(=O)c2ccc(N=C(C)N3CCCCC3)cc2)cc1)N1CCCCC1 | 0% | 2% | -0.05% | -1 | -1% | 4% | -2 | 1% | -6.45% | -5 | -2% | -10.5% | -1 | -1% | -2.55% | -2 | -5% | -2.15% |
| O=C(O)c1ccccc1C1c2ccccc2Oc2ccccc21 | 36% | 5% | 95.4% (active) | -2 | 16% | 94% (active) | -3 | 3% | 95.4% (active) | 5 | 6% | 97.3% (active) | 7 | 17% | 91.2% (active) | 0 | 7% | 95.8% (active) |
| CC(=O)OCC1OC(n2c(O)c(N=NC(N)=S)c3ccc([N+](=O)[O-])cc32)C(OC(C)=O)C1OC(C)=O (configuration not stated) | 12% | 95% (active) | 96.5% (active) | 5 | 47% | 34.6% | -9 | 72% (active) | 71.5% (active) | -33 | 23% | -1.15% | 6 | 34% | 53.3% | -1 | 68% | 61.3% |
| CC(C)(C)OC(=O)C(N(Cc1ccccc1)Cc1ccccc1)N(Cc1ccccc1)Cc1ccccc1 | 0% | 14% | 12.1% | 2 | 9% | 20.6% | 2 | 17% | 24.4% | 3 | 10% | -2.05% | 0 | 11% | 4.75% | 3 | 22% | 30.3% |
